Holding throughout (experiment): NCI-60 one-dose screen, 48 h (100 = growth as untreated, 0 = no growth, -100 = all killed)
One experiment deals with HT29 colon. The settings on record: 10 µM unless noted.
The next experiment concerns SNB-75 CNS. The conditions noted are these: 10 µM unless noted.
The subject of the next experiment is SNB-19 CNS. The settings on record: 10 µM unless noted.
The test system of another experiment is PC-3 prostate. The settings on record: 10 µM unless noted.
For a further experiment, the system named is SK-MEL-5 melanoma. The settings on record: 10 µM unless noted.
Another experiment relates to UACC-62 melanoma.
The test system of a further experiment is LOX IMVI melanoma. The settings on record: 10 µM unless noted.
In the next experiment the test system is SK-MEL-2 melanoma. The settings on record: 10 µM unless noted.
Another experiment relates to EKVX NSCLC. The conditions noted are these: 10 µM unless noted.
The test system of another experiment is SN12C renal. The conditions noted are these: 10 µM unless noted.
The test system of another experiment is UO-31 renal. The conditions noted are these: 10 µM unless noted.
The subject of the next experiment is TK-10 renal.
The next experiment deals with ACHN renal. The conditions noted are these: 10 µM unless noted.
A further experiment concerns CAKI-1 renal. The settings on record: 10 µM unless noted.
Another experiment relates to A498 renal. The conditions noted are these: 10 µM unless noted.
The next experiment has as its system CCRF-CEM leukemia. The settings on record: 10 µM unless noted.
Another experiment has as its system MOLT-4 leukemia. The settings on record: 10 µM unless noted.
A further experiment concerns U251 CNS. The conditions noted are these: 10 µM unless noted.
The test system of a further experiment is SK-MEL-28 melanoma. The settings on record: 10 µM unless noted.

Where “and” joins values, the source holds several entries; their conditions need not be identical. Equal entries are not always repeated. This is part of a sample that, as a whole, favours compounds with a hit. Of some 83,000 tested, about 20% had one in any assay.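 Activity criterion: percent growth below 10, measured after cells in 96-well plates were exposed to a single compound concentration for 48 hours.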 A number with no mark means an inactive call. Calls of active or inactive are those of the source.

In the case of `O=C(O)C1CSCN1` (centres undefined), the growth with HT29 colon was 104%; with SNB-75 CNS it was 109% and 73.5%; in the experiment with SNB-19 CNS it was 105% and 94%; in the experiment on PC-3 prostate, 99.4% and 112%; in the experiment with SK-MEL-5 melanoma, 135%; in the experiment with UACC-62 melanoma (10 µM unless noted), 105% and 96%. Moreover, the growth with LOX IMVI melanoma was 108% and 102%; in the experiment on SK-MEL-2 melanoma, 110% and 84.4%; with EKVX NSCLC, 102% and 101%; in the experiment on SN12C renal, 100%; with UO-31 renal, 81.3% and 88.6%; in the experiment on TK-10 renal (10 µM unless noted), 103% and 109%. Further, the growth in the experiment on ACHN renal was 101% and 97.9%; in the experiment on CAKI-1 renal it was 92.9% and 91.4%; with A498 renal, 113% and 103%; in the experiment with CCRF-CEM leukemia it was 100% and 121%; in the experiment on MOLT-4 leukemia it was 75.9% and 106%.
Take `Nc1nc(N)c2cc(S(=O)(=O)c3ccccc3)ccc2n1`: the growth is 22.9% and 15% in the experiment on HT29 colon; 78.7% and 76.9% in the experiment with SNB-75 CNS; 42.9% and 52.7% in the experiment with PC-3 prostate; 23.3% and 25.3% with SK-MEL-5 melanoma; 21.5% and 53.7% in the experiment on UACC-62 melanoma (10 µM unless noted); 30.6% and 19.2% with LOX IMVI melanoma. Also, the growth with SK-MEL-2 melanoma was 80.2% and 126%; in the experiment with EKVX NSCLC it was 47.4% and 51.2%; in the experiment on SN12C renal it was 29.2% and 41.4%; with UO-31 renal, 35.3% and 61.5%; in the experiment on TK-10 renal (10 µM unless noted) it was 59.6% and 63.8%; in the experiment on ACHN renal it was 24% and 29.6%. Moreover, the growth in the experiment with CAKI-1 renal is 21.3% and 22.4%; with A498 renal, 57.2% and 94.4%; in the experiment with CCRF-CEM leukemia, 37.9% and 29.7%; with MOLT-4 leukemia, 32.8% and 49.8%.
Consider `NC(=O)Cc1nc(O)cc(=O)[nH]1`, for which the growth in the experiment on HT29 colon was 93.2%; in the experiment with SNB-75 CNS, 88.1%; in the experiment with U251 CNS it was 89.4%; with PC-3 prostate it was 76.2%; in the experiment with SK-MEL-5 melanoma, 104%; in the experiment on UACC-62 melanoma (10 µM unless noted), 98%. Moreover, the growth in the experiment on LOX IMVI melanoma was 105%; with SK-MEL-2 melanoma, 102%; in the experiment on EKVX NSCLC it was 103%; with SN12C renal, 96.2%; in the experiment on UO-31 renal, 95.4%; in the experiment on TK-10 renal (10 µM unless noted) it was 94%. The growth with CAKI-1 renal is 99.2%; in the experiment with A498 renal, 85.6%; in the experiment on CCRF-CEM leukemia, 88.3%; with MOLT-4 leukemia, 95.6%.
With `CC(C)(C)OC(=O)c1ccc(NCc2cc(O)ccc2O)cc1`, the growth with HT29 colon was 73.5%; in the experiment on SNB-75 CNS it was 30.5%; with U251 CNS, 20.5%; in the experiment with PC-3 prostate it was 12.5%; in the experiment on SK-MEL-5 melanoma, 52.4%; in the experiment with UACC-62 melanoma (10 µM unless noted) it was 8.79% (active). Also, the growth with LOX IMVI melanoma is 24.3%; in the experiment with SK-MEL-28 melanoma it was 8.43% (active); in the experiment on SK-MEL-2 melanoma it was 47.7%; in the experiment on EKVX NSCLC it was 50.1%; with SN12C renal, 7.05% (active); in the experiment with UO-31 renal, -95.1% (active). Further, the growth in the experiment on TK-10 renal (10 µM unless noted) is 2.52% (active); with CAKI-1 renal it was -36% (active); in the experiment on A498 renal, 25.1%; in the experiment with CCRF-CEM leukemia it was -1.62% (active); with MOLT-4 leukemia, 5.04% (active).
Take `Cc1c(O)nc(N)[nH]c1=O`: the growth was 106% in the experiment with HT29 colon; 102% in the experiment on SNB-75 CNS; 108% in the experiment on SNB-19 CNS; 100% in the experiment with U251 CNS; 101% with PC-3 prostate; 113% with SK-MEL-5 melanoma. The growth is 100% in the experiment on UACC-62 melanoma (10 µM unless noted); 99.4% in the experiment on LOX IMVI melanoma; 110% in the experiment on SK-MEL-28 melanoma; 123% in the experiment on SK-MEL-2 melanoma; 106% with EKVX NSCLC; 109% with SN12C renal. Also, the growth in the experiment on UO-31 renal was 82.9%; in the experiment with TK-10 renal (10 µM unless noted) it was 126%; in the experiment on ACHN renal it was 108%; in the experiment on CAKI-1 renal it was 110%; with A498 renal it was 109%; with CCRF-CEM leukemia, 90.1%. Besides, the growth in the experiment with MOLT-4 leukemia is 102%.
Turning to `C#CCOC(=O)C(N)CS` (centres undefined), the growth is 110% with HT29 colon; 81.9% in the experiment on SNB-75 CNS; 99.7% with SNB-19 CNS; 101% in the experiment on U251 CNS; 90.5% in the experiment with PC-3 prostate; 104% in the experiment on SK-MEL-5 melanoma. Also, the growth in the experiment on UACC-62 melanoma (10 µM) is 88.5%; in the experiment with UACC-62 melanoma (100 µM), 87.6% and 90.2%; in the experiment with LOX IMVI melanoma, 101%; with SK-MEL-28 melanoma it was 94.9%; in the experiment with SK-MEL-2 melanoma it was 115%; in the experiment on EKVX NSCLC, 92.9%. The growth with SN12C renal was 87.2%; in the experiment on UO-31 renal, 82.5%; in the experiment on TK-10 renal (10 µM), 107%; with TK-10 renal (100 µM), 103% and 107%; in the experiment on ACHN renal it was 98.8%; with CAKI-1 renal, 99.9%. In addition, the growth with A498 renal was 128%; in the experiment with CCRF-CEM leukemia, 107%; in the experiment with MOLT-4 leukemia, 108%.
Take `Cc1cc(Cl)nc(Nc2ccccc2)n1`: the growth was 104% with HT29 colon; 96.2% in the experiment with SNB-75 CNS; 103% in the experiment with SNB-19 CNS; 96.8% in the experiment on PC-3 prostate; 97.2% in the experiment with SK-MEL-5 melanoma; 90.2% in the experiment with UACC-62 melanoma (10 µM unless noted). For the same compound, the growth was 97% in the experiment on LOX IMVI melanoma; 109% in the experiment with SK-MEL-28 melanoma; 106% with SK-MEL-2 melanoma; 93.8% in the experiment with EKVX NSCLC; 96.1% in the experiment on SN12C renal; 102% with UO-31 renal. Also, the growth in the experiment with TK-10 renal (10 µM unless noted) is 94.4%; in the experiment with ACHN renal it was 98.9%; in the experiment with CAKI-1 renal, 78.7%; with A498 renal, 93.3%; in the experiment on CCRF-CEM leukemia it was 99.3%; in the experiment with MOLT-4 leukemia it was 94.8%.
